Screening data as filed in PubChem BioAssay.
DT40 TDP1 CPT – DT40-hTDP1 cell growth loss with CPT; chicken DT40 Tdp1-/-;hTDP1 cells + 20 nM CPT, ATP luminescence, 48 h; Potency, µM (doses to about 46.2 µM), for the others: at the highest dose activity change, negative = growth inhibition, hits mostly inhibitors; actives 12% (n = 420,000); AID 686979; note: potency is the fitted concentration of half-maximal effect; nearly all actives have a fitted effect of over 55% in size
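Chicken DT40 Tdp1-/- cells complemented with human TDP1, 400 cells/well, exposed to compounds plus 20 nM camptothecin for at least 48 h at 37 C; viability read as ATP content by CellTiter-Glo luminescence.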
IL-1B inflam inh – inhibitors of inflammasome signaling (IL-1 beta secretion); activity change, % at 57.5 µM; actives 4.7% (n = 360,000); THP-1 LPS/ATP IL-1B secretion, AlphaLISA, 16 h; active compounds read low; in the data active = activity change below about -50%; inconclusive = mostly about -30% to -49%
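THP-1 cells pretreated 1 hr with compounds (up to 57.5 uM final), then stimulated with LPS (250 ng/mL final) plus ATP (1.25 mM final); secreted IL-1B measured by AlphaLISA after 16 hr, decreased signal indicating inhibition.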
DT40 TDP1 no CPT – qHTS for Inhibitors of human tyrosyl-DNA phosphodiesterase 1 (TDP1): qHTS in cells in absence of CPT | DT40 Tdp1-/- hTDP1 cells, no CPT, ATP luminescence, 48 h | Potency, µM (top dose mostly 46.2 µM), for the others: at the top dose activity change, negative = growth inhibition, most hits filed as inhibitors | actives 15% (n = 420,000) | AID 686978, 2013; note: potency is the fitted concentration of half-maximal effect; nearly all actives have a fitted effect of over 55% in size
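Luminescent ATP content (CellTiter-Glo) served as the growth readout. Knockout chicken DT40 cells expressing human TDP1 were exposed to compounds without camptothecin for a minimum 48 hr at 37 °C.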
Gal4-VP16 FLuc – Gal4-VP16 reporter inhibition counter-screen | Potency, µM (series often up to 53.6 µM), without a hit: top-dose activity, negative = inhibition, most hits filed as inhibitors | Drosophila S2 Gal4-VP16 UAS-luciferase, luminescence, 20 h | AID 2546 | actives 3.5% (n = 310,000);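 note: Gal4-VP16 expression switched on by copper sulfate through the metallothionein promoter; potency is the fitted concentration of half-maximal effect; nearly all actives have a fitted effect of over 50% in size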
RORg inh – ROR gamma (mouse) transcription inhibition | P51450 | Drosophila S2 Gal4-RORgamma UAS-luciferase reporter, 20 h | Potency, µM (top dose mostly 53.6 µM), for the others: at the highest dose activity change, negative = inhibition, usual class: inhibitors | AID 2551 | actives 5.4% (n = 310,000); note: potency is the fitted concentration of half-maximal effect; nearly all actives have a fitted effect of over 60% in size
Target sequence (P51450 whole entry, looked up, the tested form may be a part): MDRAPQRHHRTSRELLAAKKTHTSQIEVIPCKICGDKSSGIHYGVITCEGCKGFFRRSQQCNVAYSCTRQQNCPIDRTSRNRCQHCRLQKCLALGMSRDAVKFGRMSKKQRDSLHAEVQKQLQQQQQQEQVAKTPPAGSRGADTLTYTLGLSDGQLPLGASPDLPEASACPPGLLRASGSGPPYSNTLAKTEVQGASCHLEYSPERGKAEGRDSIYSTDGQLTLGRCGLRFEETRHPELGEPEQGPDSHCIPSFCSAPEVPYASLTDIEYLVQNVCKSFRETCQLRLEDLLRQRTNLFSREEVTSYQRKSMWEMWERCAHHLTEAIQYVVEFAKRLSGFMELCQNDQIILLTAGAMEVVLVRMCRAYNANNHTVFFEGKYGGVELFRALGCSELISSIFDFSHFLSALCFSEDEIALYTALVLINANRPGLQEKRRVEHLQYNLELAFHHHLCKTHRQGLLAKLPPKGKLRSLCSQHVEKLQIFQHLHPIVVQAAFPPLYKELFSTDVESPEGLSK
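Stably transfected Drosophila Schneider cells are the test system, with ROR gamma fused to Gal4 and luciferase under UAS control; luminescence is read after 20 hr of 700 uM copper sulfate induction at ambient temperature.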
ELG1 DNA repair – blocks ELG1-dependent DNA repair in HEK293T cells. HEK293T ELG1-luciferase reporter, luminescence, 16 h; DNA damage induced by 5-fluorouridine. Potency, µM (highest dose often 46.1 µM), without a hit: top-dose activity change, negative = inhibition, most hits filed as inhibitors. actives 2.3% (n = 330,000); note: potency is the fitted concentration of half-maximal effect; nearly all actives have a fitted effect of over 55% in size
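5-Fluorouridine DNA damage + compound/DMSO, 2,000 cells/well, 16 h, 37 °C/5% CO2. ONE-Glo, 30 min RT, luminescence. Readout = decrease in reporter signal.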
* marks the source's active call; other numbers are inactive results; [ ] = another dose, or the depositor's remark. Most compounds without a hit are left out; they make up all but 21% or so of the library. Unless noted, calls come from the whole dose curve; as a rule, active = well fitted curve in the direction sought with a large enough effect; inconclusive = small, poorly fitted or top-dose-only effect, or another doubt; inactive = no such curve, though single readings can be large; an effect the other way counts as inactive or inconclusive. % is set by controls: 0 for no effect and ±100 for the full control effect.

What do the screens show for `Cc1cc([N+](=O)[O-])ccc1-c1ccc(C2Nc3ccccc3C(=O)N2O)o1` (configuration not stated)?
DT40 TDP1 CPT: 23.1µM*; IL-1B inflam inh: 57.8; DT40 TDP1 no CPT: 23.1µM*; Gal4-VP16 FLuc: 0.708µM*; RORg inh: inconclusive; ELG1 DNA repair: inconclusive

How did Cc1cc(C)cc(NC(=O)[C@H]2O[C@@H]3OC(C)(C)O[C@@H]3[C@H]3OC(C)(C)O[C@H]32)c1 do in these assays?
DT40 TDP1 CPT: -8.2%; DT40 TDP1 no CPT: inconclusive

How did Cc1cc(C)c2sc(N(CCCN(C)C)C(=O)c3ccc(Br)s3)nc2c1 do in these assays?
DT40 TDP1 CPT: inconclusive; DT40 TDP1 no CPT: 14.6µM*; Gal4-VP16 FLuc: -18.0%; RORg inh: inconclusive; ELG1 DNA repair: 1.7%

Results for CCCCNC(=O)c1sc2ncnc(NCC3CCCO3)c2c1C (configuration not stated) ?
DT40 TDP1 CPT: 19.9%[9.04 µM]; DT40 TDP1 no CPT: -14.0%

How did Cc1cc(C)cc(SCc2noc(C(=O)NC(C)C)c2C(=O)O)c1 do in these assays?
DT40 TDP1 CPT: 3.6%; IL-1B inflam inh: -8.1; DT40 TDP1 no CPT: inconclusive; Gal4-VP16 FLuc: inconclusive; RORg inh: inconclusive; ELG1 DNA repair: 0.0%

How did CCCN1C(=O)c2ccc(C(=O)Nc3nccs3)cc2C1=O do in these assays?
DT40 TDP1 CPT: -0.8%; IL-1B inflam inh: -4.5; DT40 TDP1 no CPT: -12.3%; Gal4-VP16 FLuc: inconclusive; RORg inh: 10µM*; ELG1 DNA repair: 29.2%

Results for COc1ccc(-n2cc(-c3ccccc3)[nH]c2=S)c(OC)c1 ?
DT40 TDP1 CPT: 7.31µM*; IL-1B inflam inh: inconclusive; DT40 TDP1 no CPT: 5.8µM*; Gal4-VP16 FLuc: 7.94µM*; RORg inh: 2.51µM*; ELG1 DNA repair: inconclusive

What do the screens show for `CCc1ccc(NC(=O)Nc2ccsc2C(=O)OC)cc1`?
DT40 TDP1 CPT: -18.2%; IL-1B inflam inh: -13.4; DT40 TDP1 no CPT: -14.0%; Gal4-VP16 FLuc: inconclusive; RORg inh: 8.91µM*; ELG1 DNA repair: inconclusive

What do the screens show for `CC[C@H](CC[C@@H](C)[C@H]1CC[C@H]2[C@@H]3CC=C4C[C@@H](O)CC[C@]4(C)[C@H]3CC[C@]12C)C(C)C`?
DT40 TDP1 CPT: 7.3%; DT40 TDP1 no CPT: 4.3%

How did O=C(O)c1cc(C(=O)O)c(C(=O)N(Cc2cccc(Oc3ccccc3)c2)[C@H]2CCCc3ccccc32)cc1C(=O)O do in these assays?
Gal4-VP16 FLuc: 2.9%; RORg inh: 1.6%

What do the screens show for `c1ccc(COCc2ccccc2)cc1`?
Gal4-VP16 FLuc: -1.8%; RORg inh: 1.4%

Results for CC1(C)CC2CC(C)(CN2S(=O)(=O)c2ccc(C(=O)Nc3cc(S(=O)(=O)N4CCOCC4)ccc3Cl)cc2)C1 (configuration not stated) ?
DT40 TDP1 CPT: 3.26µM*; IL-1B inflam inh: 47.6; DT40 TDP1 no CPT: 2.91µM*; Gal4-VP16 FLuc: -9.8%; RORg inh: inconclusive; ELG1 DNA repair: 3.4%

Results for Cc1ccccc1OCC(=O)NC(=S)Nc1ccc(N2CCCC2)cc1 ?
DT40 TDP1 CPT: -27.7%; IL-1B inflam inh: 5.5; DT40 TDP1 no CPT: inconclusive; Gal4-VP16 FLuc: 8.91µM*; RORg inh: 8.91µM*; ELG1 DNA repair: -4.0%

Results for CC(C)c1ccc(NC(=O)c2cc(S(=O)(=O)N3CCCCC3)cn2C)cc1 ?
DT40 TDP1 CPT: -14.6%; DT40 TDP1 no CPT: -13.1%

How did CSc1cccc(NC(=S)NCCCN2CCN(c3ccc(F)cc3)CC2)c1 do in these assays?
DT40 TDP1 CPT: 12.6%; IL-1B inflam inh: -12.4; DT40 TDP1 no CPT: 3.9%; Gal4-VP16 FLuc: inconclusive; RORg inh: 6.31µM*; ELG1 DNA repair: inconclusive

What do the screens show for `Cc1ccccc1NC(=S)NC(=O)c1cc(-c2ccccc2)nc2ccccc12`?
DT40 TDP1 CPT: inconclusive; IL-1B inflam inh: -0.5; DT40 TDP1 no CPT: inconclusive; Gal4-VP16 FLuc: 3.98µM*; RORg inh: 1.78µM*; ELG1 DNA repair: -21.1%

Results for CNC1C(O)[C@@H]2OC(O[C@@H]3C(O)C(O)C(N)C[C@H]3N)C(N)C[C@H]2O[C@H]1O[C@@H]1OC(CO)C(N)C(O)C1O (some centres not stated) ?
DT40 TDP1 CPT: 0.6%; DT40 TDP1 no CPT: -5.1%; Gal4-VP16 FLuc: -5.2%; RORg inh: -6.9%

How did COc1ccc(CN2CCCN(CC(=O)Nc3ccc4c(c3)OCCO4)S2(=O)=O)cc1 do in these assays?
DT40 TDP1 CPT: inconclusive; DT40 TDP1 no CPT: -19.5%

How did CC(=NNC(=S)N1CC2CCC(CC2)C1)c1cccc(C)n1 do in these assays?
DT40 TDP1 CPT: 0.0103µM*; IL-1B inflam inh: -110.2*; DT40 TDP1 no CPT: 0.0206µM*

What do the screens show for `COc1ccc(NC(=O)Nc2ccc3c(c2)C(=O)N([C@H](C)CO)C[C@H](C)[C@@H](CN(C)C(=O)Nc2c(C)noc2C)O3)cc1`?
DT40 TDP1 CPT: -6.5%; IL-1B inflam inh: 7.2; DT40 TDP1 no CPT: -7.6%; ELG1 DNA repair: 11.8%

How did CCN1CCN(c2nnc(-n3cccc3C(=O)Nc3cccc(OC)c3)s2)CC1 do in these assays?
DT40 TDP1 CPT: -24.7%; DT40 TDP1 no CPT: inconclusive

Results for CCCCc1c(-c2ccccc2OC)ncn1CCc1ccccc1 ?
DT40 TDP1 CPT: 20.6µM*; IL-1B inflam inh: 0.0; DT40 TDP1 no CPT: inconclusive

Results for CC(C)COc1ccc(C(=O)Nc2cc(S(=O)(=O)N3CCOCC3)ccc2N2CCCC2)cc1 ?
DT40 TDP1 CPT: 16.4µM*; IL-1B inflam inh: 2.5; DT40 TDP1 no CPT: 25.9µM*; ELG1 DNA repair: inconclusive

How did CCCC[C@]12Cc3cc(C#N)ccc3C(O1)c1c(cc(C)n(Cc3ccccc3)c1=O)O2 do in these assays?
Gal4-VP16 FLuc: -5.9%[10 µM]; RORg inh: -8.2%[10 µM]

What do the screens show for `Cc1ccc(NC(=O)CSc2nnnn2C)cc1S(=O)(=O)N1CCCCC1`?
DT40 TDP1 CPT: -11.5%; IL-1B inflam inh: 0.0; DT40 TDP1 no CPT: -17.7%

Results for CCOc1cccc(-c2c(C(=O)N/N=C/c3ccsc3)nnn2-c2nonc2N)c1 ?
DT40 TDP1 CPT: -10.2%; IL-1B inflam inh: 12.6; DT40 TDP1 no CPT: 27.9%; Gal4-VP16 FLuc: 25.1µM*; RORg inh: 11.2µM*; ELG1 DNA repair: -4.0%
